Assay results: PubChem BioAssay AID488857 (Sanford-Burnham Center for Chemical Genomics, 2010)
Among all 1,400 compounds or so, about 560 (40%) were called active.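 Rule for the calls: active = mean inhibition over duplicate tests at 10 µM above 50%; inactive = the rest.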 So high a share suggests a set chosen from earlier hits. This is one part of the list.

Test: ASC/caspase-1 reporter retest in S. cerevisiae at one dose, specificity check for NALP1 project (AID 488857)
Conditions: S. cerevisiae ASC/Caspase-1, beta-galactosidase luminescence, 24 h; at 10 µM; hits give high values

| Compound | inhibition |
| --- | --- |
| CN1CCC(Oc2ccc(Sc3ccccc3)cc2)CC1 | 40.5% (inactive) |
| CCCCOc1ccc(CSC2=NCCN2)cc1[N+](=O)[O-] | 40.1% (inactive) |
| CCN1CCN(C(=S)Nc2ccc(Cl)c(Cl)c2)CC1 | 22.7% (inactive) |
| Cc1ccc2occ(C(=O)c3ccco3)c(=O)c2c1 | 84% (active) |
| O=S(=O)(c1ccc(Br)cc1)N1CCCN(Cc2cccc(F)c2)CC1 | 61.5% (active) |
| CC(C)NCCOCCOc1ccc(Cl)cc1Br | 39.3% (inactive) |
| O=c1oc2ccccc2nc1/C=C(O)/C=C/c1ccc(F)cc1 | 47.2% (inactive) |
| CCN(CC)CCCOc1ccc(Cl)c(Cl)c1 | 39.4% (inactive) |
| CC(C)Oc1ccc(NC(=O)CCC(=O)O)cc1 | 28.5% (inactive) |
| O=[N+]([O-])c1cccc(CNc2ccc3c(c2)CCC3)c1 | 59.6% (active) |
| Nc1[nH]ncc1N=Nc1ccc(Cl)cc1 | 64.8% (active) |
| CCOC(=O)C1(Cc2ccc(OC)cc2)CCN(C(=O)CCc2cnccn2)CC1 | 20.9% (inactive) |
| CC12CCC(C(=O)O)(C/C1=N\O)C2(C)C (stereo not drawn) | 21% (inactive) |
| CC(=O)NS(=O)(=O)c1ccc(NC(=O)CSc2ccccc2)cc1 | 18.9% (inactive) |
| Oc1c(I)cc(Cl)c2cccnc12 | 97.2% (active) |
| Cn1nc(-c2ccc(Cl)cc2)nc2c(=O)n(C)c(=O)nc1-2 | 97.8% (active) |
| Cc1cc(Nc2ccccc2)nn1C(=O)c1ccccc1 | 58% (active) |
| O=C(NC1CCCC1)c1ccc(CN2CCOCC2)cc1 | 45.1% (inactive) |
| Cc1ccc(N2C(=O)CC(Sc3ccccc3C(=O)O)C2=O)cc1 (stereo not drawn) | 26.1% (inactive) |
| CC(=O)n1cc(-c2ccncc2)c2ccccc21 | 52.4% (active) |
| CC(C)c1ccc(N2C(=O)CC(Sc3ncn[nH]3)C2=O)cc1 (stereo not drawn) | 58.9% (active) |
| Cc1ccnc(NS(=O)(=O)c2ccc(NC(=O)CSc3nc(-c4ccccc4)cc(=O)[nH]3)cc2)n1 | 6.75% (inactive) |
| COc1cccc(N2CCN(C3CCCC(C)C3)CC2)c1 (stereo not drawn) | 38% (inactive) |
| CN1C/C(=C/c2ccncc2)C(=O)/C(=C/c2ccncc2)C1 | 26.9% (inactive) |
| O=C1c2cccc(O)c2C(=O)c2c(O)cccc21 | 59.5% (active) |
| CCc1ccc(OCC(=O)Nc2ccc(CN3CCCCC3)cc2)cc1 | 55.1% (active) |

| Compound | inhibition |
| --- | --- |
| Cc1ccc(S(=O)(=O)NCC(=O)N(CC(=O)NC(C)(C)C)Cc2cccs2)cc1 | 34.8% (inactive) |
| CCCc1[nH]n(-c2nc3ccccc3s2)c(=O)c1C=NCC(C)C | 78% (active) |
| CCOc1ccc(/C=C/C(=O)c2ccccc2)cc1OC | 55.5% (active) |
| COc1cccc(N2C(=O)C(O)=C(C(C)=O)C2c2ccc(OC)c(OC)c2)c1 (stereo not drawn) | 31% (inactive) |
| COc1ccc(-c2[nH]ncc2CN2CCC(OCc3ccccn3)CC2)c(F)c1 | 21.9% (inactive) |
| Cc1ccc(C(=O)NCCc2cccc(Cl)c2)cc1[N+](=O)[O-] | 73.5% (active) |
| CC1=NN(c2ccc(C)cc2C)C(=O)C1C(c1cccc(O)c1)C1C(=O)N(c2ccc(C)cc2C)N=C1C (stereo not drawn) | 43.8% (inactive) |
| OC(CN1CCN(Cc2ccccc2)CC1)Cn1c2ccccc2c2ccccc21 (stereo not drawn) | 56.6% (active) |
| COc1ccc(C(C)C)cc1S(=O)(=O)n1cnc(C)c1 | 42.7% (inactive) |
| O=C(O)c1cccnc1C(=O)N1CCc2c([nH]c3ccccc23)C1C(F)(F)F (stereo not drawn) | 18.5% (inactive) |
| Nc1c2c(nc3sc4c(c13)CCCC4)CCCCCC2 | 48.9% (inactive) |
| Cc1c(-c2ccccc2)[n+](=O)c2c(n1[O-])CCC2 | -7.75% (inactive) |
| CC(OC(=O)CC(NC(=O)c1ccccc1Cl)c1ccccc1)C(=O)Nc1cccc(Cl)c1Cl (stereo not drawn) | 34.5% (inactive) |
| O=C(Nc1ccc2nc3ccccc3nc2c1)c1ccccc1 | 90.7% (active) |
| O=C(Cc1noc2ccccc12)Nc1ccc(Cl)cc1 | 61.3% (active) |
| Cc1ccc(C(=O)Oc2ccc3c(c2)ncn3C)cc1 | 61.9% (active) |
| Cc1ccc(S(=O)(=O)N(C(=O)c2ccncc2)c2ccc(OC(=O)c3ccncc3)c3ccccc23)cc1 | 26.1% (inactive) |
| CC(C)C(=O)N(Cc1ccccc1)c1ccccn1 | 21.7% (inactive) |
| CCCCCOc1ccc(Br)cc1CSC(=N)N | 59% (active) |
| CCCCC(=O)Nc1ccc(C(=O)NNC(=S)NC(=O)c2ccco2)cc1 | 30.9% (inactive) |
| COc1ccc2c(c1)NC(=O)CC(c1ccccc1)=N2 | 43.8% (inactive) |
| CC1=CC(C)(C)Nc2ccc(OC(=O)C(C)N3C(=O)c4ccccc4C3=O)cc21 (stereo not drawn) | 39.1% (inactive) |
| Cn1nnc(NC(=O)/C=C/c2ccco2)n1 | 45.4% (inactive) |
| Cc1cc(C)cc(C(=O)OCC(=O)NCCNC(=O)COC(=O)c2cc(C)cc(C)c2)c1 | 23.8% (inactive) |
| COc1ccc(/C=N\NC(=O)c2cc(OCC(F)(F)F)ccc2OCC(F)(F)F)cc1 | 27.6% (inactive) |
| COc1ccc2oc(=Nc3ccccc3)c(-c3nc4ccccc4[nH]3)cc2c1 | 59.1% (active) |

| Compound | inhibition |
| --- | --- |
| CNCc1ccccc1Sc1cc(O)ccc1O | 24.2% (inactive) |
| COc1ccc(NC(=O)N2CCC(CO)(CC3CCCCO3)CC2)c(OC)c1 (stereo not drawn) | 40.4% (inactive) |
| O=C(c1cccc(F)c1)N1CCN(c2cc(N3CCCCC3)c(F)cc2[N+](=O)[O-])CC1 | 49.4% (inactive) |
| Cc1[nH][nH]c(=O)c1C(c1ccc(-c2ccc(Cl)c(Cl)c2)o1)c1c(C)[nH][nH]c1=O | 39.9% (inactive) |
| CN1c2ccccc2-c2nc3ccccc3n2C1c1cccs1 (stereo not drawn) | 62.9% (active) |
| O=C1O/C(=C/c2ccccc2)c2ccccc21 | 78.5% (active) |
| O=C(COC(=O)/C=C/c1cccs1)Nc1nc(-c2ccccc2)cs1 | 13.3% (inactive) |
| Clc1ccc(OCCN2CCCCC2)cc1Cl | 57.7% (active) |
| Cc1cccc(C(=O)NNC(=O)CN2C(=O)c3ccccc3C2=O)c1 | 32.6% (inactive) |
| CC(C)Cn1c(CN(Cc2ccccc2)Cc2ccccc2)nc2c1c(=O)n(C)c(=O)n2C | 35.6% (inactive) |
| O=C(CSC1=NS(=O)(=O)c2ccccc21)Nc1ccccc1 | 43.5% (inactive) |
| O=[N+]([O-])/C=C/c1ccc2c(ccn2Cc2ccccc2)c1 | 98.8% (active) |
| CCCCCCCCCCCCCCCCn1cc[n+](CC(C)=O)c1 | 80.2% (active) |
| COc1ccc(Cc2ccc(OC)c(N)c2)cc1N | 53.1% (active) |
| OCCNc1c2ccccc2nc2c(F)c(F)c(F)c(F)c12 | 23.1% (inactive) |
| C1=CC2CC1CC2CN1CCN(Cc2ccccc2)CC1 (stereo not drawn) | 48.8% (inactive) |
| c1ccc2cc(CSCc3nc4ccccc4[nH]3)ccc2c1 | 71.4% (active) |
| Cc1ncc(S(=O)(=O)c2ccccc2)c(-c2ccccc2Cl)n1 | 7.65% (inactive) |
| Cc1oc(C(=O)O)cc1COc1ccc2c3c(c(=O)oc2c1)CCC3 | 46.1% (inactive) |
| Clc1ccc(N2CCN(c3cnc4ccccc4n3)CC2)cc1 | 29.9% (inactive) |
| COn1c2c(c3c4nonc4ccc31)CCCC2 | 31.4% (inactive) |
| Cc1cc(C)cc(NS(=O)(=O)c2ccc(NC(=S)Nc3ccccc3)cc2)c1 | 23.9% (inactive) |
| CC[n+]1c(/C=C/N(C)c2ccccc2)n(-c2ccccc2)c2ccc(-c3nc4ccccc4s3)cc21 | 64.5% (active) |
| O=C(CSCc1ccc(F)cc1)NCc1ccco1 | 47.5% (inactive) |
| O=C(N1CCN(c2ccccn2)CC1)C(Cl)(Cl)Cl | 63.7% (active) |
| C/C(=N/NC(=O)c1nnn(-c2nonc2N)c1COc1ccccc1)c1ccc(O)cc1 | 27.6% (inactive) |

| Compound | inhibition |
| --- | --- |
| CN(C)c1ccc(NC(=O)COC(=O)c2cc(Cl)ccc2[N+](=O)[O-])cc1 | 68% (active) |
| O=C(c1nnsc1S(=O)c1ccc(Cl)cc1)N1CCOCC1 (stereo not drawn) | 71.7% (active) |
| C=C(C)C(=O)Nc1nnc(-c2cccs2)s1 | 36.6% (inactive) |
| Nc1ccc(C(=O)Nc2nc3ccccc3s2)cc1 | 75.4% (active) |
| Cc1cccc(C)c1OCC(=O)Nn1c(=O)[nH]c2ccccc2c1=O | 34.9% (inactive) |
| COc1ccccc1N1CCN(C(=O)CSc2ncnc3scc(-c4ccccc4)c23)CC1 | 44.1% (inactive) |
| COc1cc2ccccc2c2c1CCCC2=O | 30% (inactive) |
| COc1cc(CNC2CCCCCCC2)cc(Br)c1OCC#N | 32.9% (inactive) |
| O=C(/C=N/O)Nc1cccnc1 | 41.3% (inactive) |
| c1ccc(Nc2ccccn2)cc1 | 34.5% (inactive) |
| COc1ccc(OCC(=O)NC(=S)N2CCCc3ccccc32)cc1 | 37.9% (inactive) |
| COc1ccccc1N1CCN(CCCCOc2cccc3ccccc23)CC1 | 63.3% (active) |
| COCCCN(CCCN)Cc1ccco1 | 74.1% (active) |
| Cc1cc(C)cc(-n2nnc(C(=O)NCc3ccccc3)c2N)c1 | 53.6% (active) |
| CC(C)CC(=O)c1c[nH]c(C(=O)NCc2cccs2)c1 | 38.2% (inactive) |
| Brc1cccc(OCCCCN2CCCCC2)c1 | 53.8% (active) |
| CC(NC(=O)Nn1cnnc1)(C(F)(F)F)C(F)(F)F | 26.3% (inactive) |
| O=C1CSC(=S)N1c1cccc(O)c1 | 98.8% (active) |
| N#CC1=C(N)Oc2n[nH]c(-c3cccs3)c2C1C1CCCCC1 (stereo not drawn) | 46.4% (inactive) |
| O=C(COC(=O)c1ccc(-c2ccc([N+](=O)[O-])cc2)o1)NC(=O)NC1CCCCC1 | 46.6% (inactive) |
| Cc1sc(N)nc1-c1ccc(Oc2ccccc2)cc1 | 76.5% (active) |
| CN(C)c1ccc(/C=N/NC(=O)c2nnn(-c3nonc3N)c2CN(C)c2ccccc2)cc1 | 20.1% (inactive) |
| Cc1ccc(Nc2cc(C)nc(NCc3ccccc3)n2)cc1 | 61.2% (active) |
| O=S(=O)(N1CCCCC1)N1CCN(c2ccc(F)cc2)CC1 | 45.9% (inactive) |
| Cn1c2c(c(=O)n(C)c1=O)C(NC(=O)C(C)(C)C)(C(F)(F)F)C(=O)N2 (stereo not drawn) | 40.1% (inactive) |
